{
  "source": "PubChem BioAssay (NCI)",
  "note": "Compounds without any hit were thinned out: in the full panel of roughly 83,000, 20% have a hit.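 Cells were grown in 96-well plates and exposed to the test compound at a single concentration for 48 hours; results are reported as percent growth, with values below 10 considered active.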 A number with no mark means an inactive call. Calls of active or inactive are those of the source.",
  "data": [
    {"test_system": "EKVX NSCLC", "assay": "NCI-60 one-dose screen, 48 h (100 = growth as untreated, 0 = no growth, -100 = all killed)", "settings": "10 µM unless noted", "procedure": "Growth inhibition of the EKVX human Non-Small Cell Lung tumor cell line is measured as a screen for anti-cancer activity. Cells are grown in 96 well plates and exposed to the test compound for 48 hours. Compounds are tested at a single concentration, which is 10^-5 M for most compounds. The reported endpoint is percent growth (GI% or GIPRCNT), where numbers from 0 - 100% represent growth inhibition, and numbers from -100% - 0 represent cell death. For example, a value of 40 represents 60% growth inhibition. A value of 0 means no net growth occurred over the course of the experiment. A value of -40 indicates 40% of cells at the beginning of the experiment died by the end of the experiment. A value of -100 means all cells are dead at the end of the experiment.\nNCI-60 Human Tumor Cell Lines Screen was performed using the standard one-dose NCI protocol, which is described in more detail at https://dtp.cancer.gov/discovery_development/nci-60/default.htm.\nCompounds with GIPRCNT values below 10 were considered active. Activity score was based on GIPRCNT using the following formula: […]\nScore is 0 for GIPRCNT values of 100 or above, 50 for GIPRCNT values of 0, and 100 for GIPRCNT values of -100.", "values": [
      {"smiles": "CC(=O)NCCSC(=O)C(=O)SCCNC(C)=O", "growth": "101%"},
      {"smiles": "N#Cc1c(N)[nH]c(S)c1C#N", "growth": "101%"},
      {"smiles": "CC(C)(C)c1ccc(C(O)CCCN2CCC(C(O)(c3ccccc3)c3ccccc3)CC2)cc1", "note": "(stereo not given)", "growth": "28.3%"},
      {"smiles": "N#CCCCCCn1c2ccccc2c2c3c(c4c5ccccc5[nH]c4c21)C(=O)N(O)C3=O", "growth": "46%"},
      {"smiles": "COc1ccc(Cn2cc3c(c2-c2ccccc2)CCc2cncnc2-3)cc1", "growth": "48.4%"},
      {"smiles": "Cn1c(=O)c2c(nc(Br)n2CCC(=O)Nc2ccc(F)cc2)n(C)c1=O", "growth": "108%"},
      {"smiles": "CC(=O)NC1(C(=O)O)CCCC1", "growth": "112%"},
      {"smiles": "CCCCCCCCSc1ncnc2c1ncn2CO", "growth": "55.5%"},
      {"smiles": "COc1cc(Oc2cc(-c3cccnc3)ccc2NC(=O)Nc2ccc(F)cc2F)cc(OC)c1OC", "growth": "90.4%"},
      {"smiles": "COc1ccc(OC)c2c1[nH]c(=O)c1c3ccccc3cn21", "growth": "-43.4% (active)"},
      {"smiles": "COc1ccc(C(=O)/C=C/c2c(Cl)nc3c(c(C)nn3-c3ccccc3)c2-c2ccc(Br)cc2)cc1", "growth": "109%"},
      {"smiles": "ClC1=C(Cl)C(=C2C(Cl)=C(Cl)C(Cl)=C2Cl)C(Cl)=C1Cl", "growth": "105%"},
      {"smiles": "COC(=O)[C@]12CC[C@@H](C)[C@H](C)[C@@H]1C1=CC[C@@H]3[C@@]4(C)C[C@@H](OC(=O)c5ccco5)[C@H](O)[C@@](C)(CO)[C@@H]4[C@H](O)C[C@@]3(C)[C@]1(C)CC2", "growth": "-91.9% (active)"},
      {"smiles": "CN1CCN(Cc2ccc(NC(=O)c3[nH]ncc3Nc3ccnc4ccnn34)cc2)CC1", "growth": "100%"},
      {"smiles": "COc1cc(C(=O)/C=C/c2cccnc2Nc2ccccc2)cc(OC)c1OC", "growth": "-5.31% (active)"},
      {"smiles": "S=c1[nH]nc2sc3ccccc3n12", "growth": "116%"},
      {"smiles": "COc1cc(OC)c2cc(C(=O)O)c(=O)oc2c1", "growth": "98.2%"},
      {"smiles": "CCCC[N+](CCCC)=c1ccc2nc3c(C)cc(N(CC)CC)cc3sc-2c1", "growth": "4.13% (active)"},
      {"smiles": "COc1c(C)c2c(c(O)c1C/C=C(\\C)CCC(=O)OCCN1CCOCC1)C(=O)OC2", "growth": "46%"},
      {"smiles": "CN1C(=O)/C(=C/c2nc(-c3cccc(F)c3)n3ccccc23)c2ccccc21", "growth": "79%"},
      {"smiles": "Nc1nc(SCc2ccccc2Cl)c(-c2ccccc2)c(SCc2ccccc2Cl)n1", "growth": "97.3%"},
      {"smiles": "NC(=O)SCC(=O)Nc1ccccc1-c1ccccc1", "growth": "121%"},
      {"smiles": "CC1=C(C(=O)Nc2ccccc2)C(c2ccc3c(c2)OCCO3)NC(=O)N1", "note": "(stereo not given)", "growth": "112%"},
      {"smiles": "COc1ccc(C2CC(c3ccc(OC)c(OC)c3)=NN2C(=O)c2cc(OC)c(OC)c(OC)c2)cc1", "note": "(stereo not given)", "growth": "48.2%"},
      {"smiles": "O=c1ccn(C2CCCO2)c(=O)[nH]1", "note": "(stereo not given)", "growth": "107%"},
      {"smiles": "Nc1nc(Cl)c2[nH]cnc2n1", "growth": "99.5%"},
      {"smiles": "O=C1C(=O)c2ccc(Br)cc2-c2cc(Br)ccc21", "growth": "99.8%"},
      {"smiles": "CCOC(=O)C1C(=O)OC2CCCCC21", "note": "(stereo not given)", "growth": "120%"},
      {"smiles": "CCOC(=O)C1=C(COCCN)NC(C)=C(C(=O)OC)C1c1ccccc1Cl", "note": "(stereo not given)", "growth": "83.9%"},
      {"smiles": "CSc1ccc2c(c1)N(CCC1CCCCN1C)c1ccccc1S2", "note": "(stereo not given)", "growth": "67.5%"},
      {"smiles": "CCC(c1ccccc1)c1noc(CCN(CC)CC)n1", "note": "(stereo not given)", "growth": "105%"},
      {"smiles": "CCOC(=O)C1=C(C)N2C(=NC3=C(CCC/C3=C\\c3ccc(Cl)cc3)C2c2ccc(Cl)cc2)S1", "note": "(stereo not given)", "growth": "64.6%"},
      {"smiles": "Nc1ccc2c3c(cccc13)-c1ccccc1-2", "growth": "87.4%"},
      {"smiles": "COc1cc(/C=C2\\COc3ccc(O)c(O)c3C2=O)cc(OC)c1", "growth": "56.4%"},
      {"smiles": "O=C(Nc1ccc(Oc2ccc(NC(=O)Nc3ccc([N+](=O)[O-])cc3)cc2)cc1)Nc1ccc([N+](=O)[O-])cc1", "growth": "17.1%"},
      {"smiles": "C=C1CC[C@@H]2[C@](C)(COC(C)=O)[C@H](OC(C)=O)CC[C@@]2(C)[C@@H]1CC(Nc1ccc(S(=O)(=O)Nc2cc(C)on2)cc1)C1=CCOC1=O", "note": "(stereo not given in full)", "growth": "81.9%"},
      {"smiles": "Clc1ccc(-n2cnc3c(Cl)ncnc32)cc1Cl", "growth": "88.5%"},
      {"smiles": "Clc1ccccc1[C@@H]1C[C@@H]2Cc3cc(Br)c4ccccc4c3N1O2", "growth": "70%"},
      {"smiles": "CCN(CC)CCOc1ccc(C2=C(c3ccccc3)CCc3cc(OC)ccc32)cc1", "growth": "54.4%"},
      {"smiles": "COc1ccc2c(c1)[nH]c(=O)c1c3cc(OC)c(OC)cc3cn21", "growth": "36.9%"}
    ]}
  ]
}
